Source: PubChem BioAssay (NCI)
About 79,000 compounds went through this panel and 15% of them were active in at least one assay; those are over-represented in the sample as a whole. Cut-off read from the data, not from the text of the source: active = growth inhibition above about 70%; inactive = the rest.

Assays:
[1] = NCI Yeast Anticancer Drug Screen. Data for the rad50 strain (AID 155);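 note: 0% = growth of vehicle-only cultures of the same strain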; details: S. cerevisiae rad50 strain growth inhibition; at 50.0 µM; stronger effect = higher value
Outline: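 Relative growth inhibition (compound vs vehicle) was measured in yeast with a defined repair-gene alteration.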

[2] = NCI Yeast Anticancer Drug Screen. Data for the mec2-1 strain (AID 157); details: S. cerevisiae mec2-1 strain, at 50.0 µM, stronger effect = higher value
Outline: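 Test agents were screened against the mec2-1 yeast strain, with defined DNA repair or cell cycle alteration. Growth was scored as inhibition against vehicle-only controls.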

[3] = NCI Yeast Anticancer Drug Screen. Data for the sgs1 mgt1 strain (AID 161);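 note: 0% = growth of cultures given vehicle only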; details: S. cerevisiae sgs1 mgt1 strain, at 50.0 µM, stronger effect = higher value
Outline: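 Read-out: growth inhibition vs vehicle controls. Cells: mutant yeast strain deficient in DNA damage repair.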

[4] = NCI Yeast Anticancer Drug Screen. Data for the cln2 rad14 strain (AID 165);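 note: 0% = growth equal to vehicle treated cultures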; details: S. cerevisiae cln2 rad14 strain, at 50.0 µM, stronger effect = higher value
Outline: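 Growth of compound-exposed yeast (cln2 rad14 genotype) measured and expressed as inhibition relative to vehicle.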

[5] = NCI Yeast Anticancer Drug Screen. Data for the bub3 strain (AID 167); details: S. cerevisiae bub3 mutant strain, at 50.0 µM, stronger effect = higher value
Outline: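 Screening used yeast with an engineered genetic alteration affecting cell cycle control. Compound-exposed cultures were compared with vehicle cultures, and reduced growth was taken as inhibition.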

[6] = NCI Yeast Anticancer Drug Screen. Data for the mlh1 rad18 strain (AID 175); details: S. cerevisiae mlh1 rad18 strain growth inhibition; at 50.0 µM; stronger effect = higher value
Outline: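 In this whole-cell yeast screen, a strain with altered DNA damage repair is challenged with compound, and its growth is measured against matched vehicle-treated controls.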

Measured: growth inhibition

Cc1cc(C)c(NC(=O)Nc2ccccc2F)cc1C
inactive: [1] 18.7% | [2] 19.6% | [3] 14.3% | [4] 24.7% | [5] 33.1% | [6] 8.85%

O=c1cc([O-])[n+](C2OC(CO)C(O)C2O)c2sccn12 (stereo not given)
inactive: [1] 10.2% | [2] 9.2% | [3] 16.6% | [4] -0.5% | [5] -2.55% | [6] -2.8%

CC1C2CC(C(C3C(=O)C4CC3C(C)(C)C4C)C2=O)C1(C)C (stereo not given)
inactive: [1] -13.1% | [2] -26.1% | [3] -43.2% | [4] -1% | [5] -27.4% | [6] -32.1%

COc1ccc(C(O)C(C)(C(=O)O)c2ccccc2)cc1 (stereo not given)
inactive: [1] 2.95% | [2] 2.25% | [3] 4.6% | [4] -6.35% | [5] -5.05% | [6] 8.55%

CCCOP(=O)(CCCP(=O)(OCCC)OCCC)OCCC
inactive: [1] -8.4% | [2] -9.6% | [3] 0.5% | [4] -25.6% | [5] 6.2% | [6] -12.5%

CC(C)CC(=O)CC(=O)C(C)(C)C.CC(C)CC(=O)CC(=O)C(C)(C)C.CC(C)CC(=O)CC(=O)C(C)(C)C.CC(C)CC(=O)CC(=O)C(C)(C)C.[Ce]
inactive: [1] 3% | [2] 19% | [3] 55.4% | [4] -16.1% | [5] 2.6% | [6] 47.1%

O=C(O)CCC(=O)c1ccc[nH]1
inactive: [1] 7.3% | [2] -23.2% | [3] -30.1% | [4] 19.2% | [5] 15.1% | [6] -19.1%

CC=C(c1ccccc1)c1ccccc1
inactive: [1] -34% | [2] -25.2% | [3] -13.7% | [4] -10% | [5] -3.3% | [6] -15.2%

COC(=O)CCN(C)c1ccccc1
inactive: [1] -4.7% | [2] -0.55% | [3] -3.75% | [4] -8.15% | [5] 3.65% | [6] -7.5%

C=C(C)COC1CCCCO1 (stereo not given)
inactive: [1] -3.75% | [2] -15.1% | [3] -36.7% | [4] 14.7% | [5] -42.3% | [6] -39.1%
